# Measurements as given in ChEMBL document CHEMBL5598561, “ASAP - In vitro binding kinetics” (2024).
# Biological target: Nonstructural protein 3 (Zika virus) (UniProt A0A024AXB9)
# Details: PRVABC59, Concentration 10.0 uM
# Sequence of Nonstructural protein 3 (Zika virus) (A0A024AXB9 as listed by the source): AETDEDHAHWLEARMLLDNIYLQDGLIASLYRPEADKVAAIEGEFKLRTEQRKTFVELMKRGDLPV
compound,measurement,setting,value
O=C(Nc1ccc2c(c1)CNCCC2)c1cc(Cl)cc2[nH]ncc12,pKD,"Immobilization level 3900.0 pg/mm2, Rmax 31.0 pg/mm2, ka 773276.281 M-1s-1, kd 0.645 1/s",6.08
same,pKD,"Immobilization level 4900.0 pg/mm2, Rmax 48.0 pg/mm2, ka 455527.731 M-1s-1, kd 0.593 1/s",5.89
same,pKD,"Immobilization level 5500.0 pg/mm2, Rmax 50.0 pg/mm2, ka 530646.741 M-1s-1, kd 0.578 1/s",5.96
same,pKD,"Immobilization level 10000.0 pg/mm2, Rmax 36.0 pg/mm2, ka 650451.64 M-1s-1, kd 0.663 1/s",5.99
same,pKD,"Immobilization level 12000.0 pg/mm2, Rmax 60.0 pg/mm2, ka 669381.958 M-1s-1, kd 0.419 1/s",6.2
same,pKD,"Immobilization level 13000.0 pg/mm2, Rmax 48.0 pg/mm2, ka 553000.714 M-1s-1, kd 0.56 1/s",5.99
O=C(Nc1ccc2c(c1)CNC2)c1cc(Cl)cc(-n2cccc2)c1,pKD,"Immobilization level 10000.0 pg/mm2, Rmax 42.0 pg/mm2, ka 59822.118 M-1s-1, kd 0.636 1/s",4.97
same,pKD,"Immobilization level 12000.0 pg/mm2, Rmax 78.0 pg/mm2, ka 29884.208 M-1s-1, kd 0.167 1/s",5.25
same,pKD,"Immobilization level 13000.0 pg/mm2, Rmax 57.0 pg/mm2, ka 51449.064 M-1s-1, kd 0.399 1/s",5.11
Cc1ccc(NC(=O)c2cc(Cl)cc3[nH]ncc23)cc1CN,pKD,"Immobilization level 3900.0 pg/mm2, Rmax 48.0 pg/mm2, ka 216599.094 M-1s-1, kd 1.609 1/s",5.13
same,pKD,"Immobilization level 4900.0 pg/mm2, Rmax 54.0 pg/mm2, ka 242573.531 M-1s-1, kd 1.329 1/s",5.26
same,pKD,"Immobilization level 5500.0 pg/mm2, Rmax 70.0 pg/mm2, ka 222473.098 M-1s-1, kd 1.517 1/s",5.17
same,pKD,"Immobilization level 10000.0 pg/mm2, Rmax 57.0 pg/mm2, ka 286418.042 M-1s-1, kd 1.725 1/s",5.22
same,pKD,"Immobilization level 12000.0 pg/mm2, Rmax 54.0 pg/mm2, ka 243003.449 M-1s-1, kd 1.258 1/s",5.29
same,pKD,"Immobilization level 13000.0 pg/mm2, Rmax 74.0 pg/mm2, ka 258887.039 M-1s-1, kd 1.289 1/s",5.3
CNCc1ccc(NC(=O)c2cc(Cl)cc3[nH]ncc23)cc1,pKD,"Immobilization level 3900.0 pg/mm2, Rmax 37.0 pg/mm2, ka 226628.924 M-1s-1, kd 2.375 1/s",4.98
same,pKD,"Immobilization level 4900.0 pg/mm2, Rmax 68.0 pg/mm2, ka 224620.672 M-1s-1, kd 2.867 1/s",4.89
same,pKD,"Immobilization level 5500.0 pg/mm2, Rmax 65.0 pg/mm2, ka 234270.717 M-1s-1, kd 2.589 1/s",4.96
same,pKD,"Immobilization level 10000.0 pg/mm2, Rmax 32.0 pg/mm2, ka 593939.753 M-1s-1, kd 4.324 1/s",5.14
same,pKD,"Immobilization level 12000.0 pg/mm2, Rmax 64.0 pg/mm2, ka 470578.84 M-1s-1, kd 3.187 1/s",5.17
same,pKD,"Immobilization level 13000.0 pg/mm2, Rmax 38.0 pg/mm2, ka 481481.04 M-1s-1, kd 3.216 1/s",5.17
O=C1NCc2c1cccc2C(=O)Nc1ccc2c(c1)CNC2,pKD,"Immobilization level 3900.0 pg/mm2, Rmax 18.0 pg/mm2, ka 393715.885 M-1s-1, kd 4.071 1/s",4.99
same,pKD,"Immobilization level 4900.0 pg/mm2, Rmax 15.0 pg/mm2, ka 235814.335 M-1s-1, kd 2.807 1/s",4.92
same,pKD,"Immobilization level 5500.0 pg/mm2, Rmax 18.0 pg/mm2, ka 357121.96 M-1s-1, kd 4.231 1/s",4.93
same,pKD,"Immobilization level 12000.0 pg/mm2, ka 172299.161 M-1s-1, kd 1.476 1/s",5.07
same,pKD,"Immobilization level 13000.0 pg/mm2, Rmax 19.0 pg/mm2, ka 18937.32 M-1s-1, kd 1.323 1/s",4.16
N#Cc1ccc(Cl)c(C(=O)Nc2ccc3c(c2)CNC3)c1,pKD,"Immobilization level 10000.0 pg/mm2, Rmax 28.0 pg/mm2, ka 455778.547 M-1s-1, kd 4.384 1/s",5.02
same,pKD,"Immobilization level 12000.0 pg/mm2, Rmax 32.0 pg/mm2, ka 264828.882 M-1s-1, kd 2.458 1/s",5.03
same,pKD,"Immobilization level 13000.0 pg/mm2, Rmax 23.0 pg/mm2, ka 313770.073 M-1s-1, kd 2.521 1/s",5.09
CCNCc1ccc(NC(=O)c2cc(Cl)cc3[nH]ncc23)cc1,pKD,"Immobilization level 3900.0 pg/mm2, Rmax 49.0 pg/mm2, ka 254831.951 M-1s-1, kd 6.984 1/s",4.56
same,pKD,"Immobilization level 4900.0 pg/mm2, Rmax 79.0 pg/mm2, ka 107155.284 M-1s-1",4.35
same,pKD,"Immobilization level 5500.0 pg/mm2, Rmax 69.0 pg/mm2, ka 175345.198 M-1s-1",4.55
same,pKD,"Immobilization level 12000.0 pg/mm2, Rmax 35.0 pg/mm2, ka 320872.936 M-1s-1, kd 4.693 1/s",4.83
